# Assay results taken from ChEMBL document CHEMBL1201862, “PubChem BioAssay data set” (2004).
# Screen size: about 400,000 compounds; about 2,100 (0.53%) were called active. Roughly 14% stayed inconclusive and do not appear here. No rule for the calls is given here. Only a selection was taken, and actives are over-represented in it overall.
# Biological target: Ataxin-2 (Homo sapiens) (UniProt Q99700)
# Assay: qHTS for Inhibitors of ATXN expression.
# Type: functional
# Chain of Ataxin-2 (Homo sapiens) (Q99700 whole entry): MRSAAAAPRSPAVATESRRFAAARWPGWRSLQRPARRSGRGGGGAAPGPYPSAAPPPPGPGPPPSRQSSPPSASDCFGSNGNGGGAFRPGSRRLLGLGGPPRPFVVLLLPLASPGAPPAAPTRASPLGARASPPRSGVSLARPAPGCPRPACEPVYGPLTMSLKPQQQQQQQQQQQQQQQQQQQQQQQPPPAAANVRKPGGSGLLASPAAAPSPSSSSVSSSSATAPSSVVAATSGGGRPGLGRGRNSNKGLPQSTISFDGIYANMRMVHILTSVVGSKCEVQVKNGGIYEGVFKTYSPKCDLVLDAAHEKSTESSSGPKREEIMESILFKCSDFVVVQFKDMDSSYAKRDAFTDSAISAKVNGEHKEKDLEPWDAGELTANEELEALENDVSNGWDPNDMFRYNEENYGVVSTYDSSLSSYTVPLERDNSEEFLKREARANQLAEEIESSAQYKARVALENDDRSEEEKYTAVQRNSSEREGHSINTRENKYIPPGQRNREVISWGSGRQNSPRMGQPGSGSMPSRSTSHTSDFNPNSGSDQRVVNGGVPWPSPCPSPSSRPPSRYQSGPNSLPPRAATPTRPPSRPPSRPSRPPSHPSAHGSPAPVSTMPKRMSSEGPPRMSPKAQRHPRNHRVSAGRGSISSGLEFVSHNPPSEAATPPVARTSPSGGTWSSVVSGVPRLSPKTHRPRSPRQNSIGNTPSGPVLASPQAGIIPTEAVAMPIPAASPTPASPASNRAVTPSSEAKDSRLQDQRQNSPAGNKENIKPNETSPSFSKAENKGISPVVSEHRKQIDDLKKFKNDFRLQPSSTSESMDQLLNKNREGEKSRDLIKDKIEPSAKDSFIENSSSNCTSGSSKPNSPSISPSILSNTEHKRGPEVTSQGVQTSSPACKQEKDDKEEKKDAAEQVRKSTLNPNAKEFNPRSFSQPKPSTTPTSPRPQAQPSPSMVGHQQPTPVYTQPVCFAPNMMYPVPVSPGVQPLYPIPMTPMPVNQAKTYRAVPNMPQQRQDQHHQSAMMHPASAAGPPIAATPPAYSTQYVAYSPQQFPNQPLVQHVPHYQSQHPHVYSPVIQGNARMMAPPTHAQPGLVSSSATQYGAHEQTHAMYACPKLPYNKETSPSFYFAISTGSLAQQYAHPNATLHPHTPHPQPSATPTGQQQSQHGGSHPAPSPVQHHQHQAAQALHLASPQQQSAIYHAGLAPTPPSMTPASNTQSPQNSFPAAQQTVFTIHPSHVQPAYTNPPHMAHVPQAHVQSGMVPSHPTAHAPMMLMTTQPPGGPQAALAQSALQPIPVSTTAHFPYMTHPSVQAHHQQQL
row,SMILES,Potency
1,Cc1ccc(S(=O)(=O)N2CCN(C(=O)c3cc(C4CC4)nc4c3cnn4C(C)C)CC2)cc1,inactive
2,CC1(C)CC(=O)c2cnc(N3CCc4ccccc43)nc2C1,inactive
3,CC(=O)NCCNC(=O)c1ccc(Sc2ccccc2)c([N+](=O)[O-])c1,inactive
4,CC(=O)Nc1cccc(C(=O)NC2CCCc3c2cnn3-c2ccc(C(C)(C)C)cc2)c1 (stereo not drawn),8.91 µM (active)
5,Cn1c(N)c(C(=O)N/N=C/c2ccccc2)sc1=S,inactive
6,CC[n+]1c(/C=C/C=C/N(C(C)=O)c2ccccc2)sc2ccccc21,35.5 µM (active)
7,Cc1ccc(-c2ccc(CN3C(CC(C)C)C(=O)N(Cc4cn(CCC5OCCCO5)nn4)CCS3(=O)=O)cc2)cc1 (stereo not drawn),20 µM (active)
8,CC(C)(C)NC(=O)C(c1ccc(-c2ccccc2)cc1)N(C[C@H]1CC[C@@H]([C@@H]2CC[C@H](CO)O2)O1)C(=O)c1cccc(Cl)c1 (stereo partly drawn),31.6 µM (active)
9,CN(C)c1ccc(/C=N/NC(=O)c2nnn(-c3nonc3N)c2COc2ccc(F)cc2)cc1,inactive
10,COc1ccc(C23CC4CC(CC(C4)C2)C3)cc1C(=O)NCCN(C)C,22.4 µM (active)
11,O=C(/C=C/Nc1ccccc1Oc1ccccc1)c1ccco1,inactive
12,COC(=O)C1Cc2ccccc2CN1C(=O)CCl (stereo not drawn),42.3 µM (active)
13,Cc1cccc(NC(=O)CSc2nc3ccccc3c3nc(CCn4cncc4C)nn23)c1,31.6 µM (active)
14,CCc1cc2c(COC(=O)c3cc(S(=O)(=O)N4CCOCC4)ccc3F)cc(=O)oc2cc1O,inactive
15,O=C(Cc1cc(O)nc(O)n1)NCCN1CCOCC1,inactive
16,CCn1c(=N)c(C(=O)NC)cc2c(=O)n3cccc(C)c3nc21,inactive
17,COc1ccccc1NC(=O)/C=C/C(N)=O,39.8 µM (active)
18,Oc1c(C(c2ccccn2)N2CCC(Cc3ccccc3)CC2)cc(Cl)c2cccnc12 (stereo not drawn),inactive
19,CCOC(=O)N1C(=O)[C@@](c2ccc(Cl)cc2)(C(C)C)N1C(=O)OCC,31.6 µM (active)
20,COc1ccc(S(=O)(=O)N(CC(=O)NCc2ccccc2)c2ccc(C)cc2)cc1OC,35.5 µM (active)
21,CS(=O)(=O)c1cnc2c(-c3ccsc3)cnn2c1N,inactive
22,Fc1ccc(NC(=S)N2CCSC2c2cccs2)cc1 (stereo not drawn),inactive

row,SMILES,Potency
1,O=c1nc2c(O)cccn2c2c1c(O)nc1ccccc12,inactive
2,CCCCN(CCCNC(=O)c1cc(Nc2ccc(OC)c(OC)c2)nc2ccccc12)Cc1ccccc1,22.4 µM (active)
3,Cc1ccc(Nc2nc(NCC3CC3)nc3ccsc23)c(C)c1,20 µM (active)
4,C=C[S+]([O-])c1sc(Cl)c(N2CCOCC2)c1[N+](=O)[O-] (stereo not drawn),15 µM (active)
5,C=CCN(CC=C)CCOc1cccc(Oc2ccccc2)c1,inactive
6,CCOC(=O)c1sc(NC(=O)CSc2nc3c(cc2C#N)CCCCCC3)c(C#N)c1C,inactive
7,O=C(Nc1nc2c(s1)CN(Cc1ccccc1)CC2)C1CCCC1,inactive
8,COc1ccc([N+](=O)[O-])cc1NC(=O)CC(c1ccccc1)c1ccccc1,inactive
9,Cc1c2ccccc2nc2ccccc12,inactive
10,CC(=O)Nc1nc2n(n1)C(c1ccc(F)cc1)C=C(c1ccc(Cl)cc1)N2 (stereo not drawn),inactive
11,Cn1c(O)nnc1-c1cccc(Br)c1,inactive
12,Cn1nc(C(=O)Nc2ccc(Br)cc2)cc1C(=O)Nc1ccc(Br)cc1,inactive
13,COC(=O)c1cc(=O)n(Cc2ccco2)/c(=N/c2ccc(F)c(Cl)c2)s1,3.16 µM (active)
14,CCn1c(C)nc2cc(C(=O)N/N=C(\C)c3ccccc3O)ccc21,inactive
15,CCCOC(=O)c1ccc(Oc2c(C)n[nH]c2-c2ccc(OCC)cc2O)cc1,31.6 µM (active)
16,CN(C)c1ncc(C2=C(Cl)C(=O)C(N3CCCC3)=C(Cl)C2=O)s1,25.1 µM (active)
17,COC(=O)c1sc(-c2ccc(Cl)cc2)cc1NC(=O)/C=C/C(=O)O,28.2 µM (active)
18,COc1ccc2nc3ccccc3[n+]([O-])c2c1,inactive
19,COc1ccccc1NC(=S)NC(=O)CCc1ccccc1,inactive
20,CC(=O)c1cc2c(cc1NC(=O)CSc1nc3cc(C)ccc3[nH]1)OCO2,inactive
21,COC(=O)C1=C(C)N(Cc2ccccc2)C(NCCc2c[nH]c3ccccc23)=N[C@H]1c1cccc(C(F)(F)F)c1,25.1 µM (active)
22,COc1cccc(/C=C/C(=O)c2ccc(NC3=NCCCS3)cc2)c1,39.8 µM (active)

row,SMILES,Potency
1,COc1cc([N+](=O)[O-])cc(/C=C2/SC(=S)N(Cc3ccccc3)C2=O)c1O,20 µM (active)
2,COc1ccc(/C=N/NC(=O)Nc2cccc3nsnc23)cc1,inactive
3,Cc1ccc2nc(N(CCCN(C)C)C(=O)c3ccc4c(c3)CCCC4)sc2c1,39.8 µM (active)
4,Cc1cccc(C2=NN(c3ccccc3)[C@H](CO)[C@H]2c2ccccc2)c1,inactive
5,O=S(=O)(O)c1ccc(N2N=C(c3ccccc3)CC2c2ccccc2)cc1 (stereo not drawn),inactive
6,CCOC(=O)c1c(NC(=O)c2ccc(S(=O)(=O)N3CCCC(C)C3)cc2)sc2c1CCN(C(C)C)C2 (stereo not drawn),inactive
7,Cc1ccnc2nc(C(=O)Nc3nnc(-c4ccccc4)o3)nn12,inactive
8,Cc1cccc(N2C(=O)/C(=C\Nc3cc(O)ccc3C)c3ccccc3C2=O)n1,inactive
9,CN(C)c1ccc(/C=C/c2ccc3c4ccccc4ccc3[n+]2-c2ccccc2)cc1,11.9 µM (active)
10,COCC(=O)N1CCC(n2nccc2NC(=O)CCOc2ccccc2)CC1,inactive
11,COc1ccccc1N1CCN(C(=O)Cn2ncc3c2-c2cc(C)ccc2OC3)CC1,22.4 µM (active)
12,O=c1cc(-c2ccccc2)c2cc(Cl)c(O)c(CN3CCOCC3)c2o1,inactive
13,COc1cccc(C2C3=C(O)CC(C)(C)CC3=Nc3cc(OC)c(OC)cc32)c1 (stereo not drawn),inactive
14,CC(C)(C)c1ccc(C2=CC(c3ccccc3F)n3ncnc3N2)cc1 (stereo not drawn),inactive
15,O=C(NCc1cccs1)C(Cc1ccccc1)n1cccc1 (stereo not drawn),inactive
16,CCCCCCCCN1C(=O)[C@H](CC(=O)NCCC(C)C)C[C@@]2(C(=O)OCC)CCCC=C12,39.8 µM (active)
17,COCCCn1c(=O)/c(=C\c2ccc(OC(F)F)c(OC)c2)s/c1=C(/C#N)C(N)=O,inactive
18,CCCCCCN1C[C@H](n2cc(-c3ccc(F)cc3)nn2)[C@@H](O)C[C@@H]1c1ccc(Cl)cc1,22.4 µM (active)
19,CC(C)N(CCNCc1nnc(-c2ccccc2)o1)C(C)C,inactive
20,Cc1cc(NC(=O)CN(C)S(=O)(=O)c2ccc3c(c2)CCCC(=O)N3)ccc1Br,31.6 µM (active)
21,Cc1ccccc1NC(=O)c1cc2c(=O)n3cccc(C)c3nc2s1,inactive
22,NC(=S)c1cc2cc(Cl)ccc2oc1=O,inactive

row,SMILES,Potency
1,Cc1ccccc1C1(CC(=O)N2CCCC2c2nccs2)CC(=O)N(C2CCCC2)C1=O (stereo not drawn),inactive
2,O=C(c1cc2cc(Br)ccc2s1)N1CCOCC1,inactive
3,CCCc1cc(=O)oc2cc(O[C@@H]3O[C@H](CO)[C@@H](O)[C@H](O)[C@H]3O)ccc12,inactive
4,Cc1ccccc1CNc1ccc(C(CC(N)=O)NC(=O)c2ccc(Br)cc2)cc1[N+](=O)[O-] (stereo not drawn),39.8 µM (active)
5,O=C(Nc1cc[n+](-c2nc3ccccc3nc2[N-]S(=O)(=O)c2ccc(Cl)cc2)cc1)c1cccs1,inactive
6,COc1ccc(NC(=O)Cn2c(SCc3cc(C)ccc3C)nc3ccncc32)c(OC)c1OC,39.8 µM (active)
7,Cc1nc(N/N=C/c2cccc([N+](=O)[O-])c2)cc(N2CCCCC2)n1,inactive
8,Cc1ccc(OCCNC(=O)c2ccccc2F)cc1,inactive
9,CCOC(=O)c1c(N)n(C2CC(C)(C)NC(C)(C)C2)c2nc3ccccc3nc12,inactive
10,CCCCC(C(=O)NC(C)c1ccccc1)C(=O)NC(C)c1ccccc1 (stereo not drawn),inactive
11,CCC(CC)c1nnc(NC(=O)CSCc2c(C)noc2C)s1,inactive
12,Cc1cc(=O)oc2cc3c(cc12)OCCN3,inactive
13,O=C(O)c1ccc(Cn2cc(/C=C\[N+](=O)[O-])c3ccccc32)o1,inactive
14,COc1ccc(-n2cc(-c3ccccc3)c3c(NCCCN4CCOCC4)ncnc32)cc1,inactive
15,CCN(CC)c1ccc2ccc(=O)oc2c1,inactive
16,O=C(/C=C/c1cn(CC(O)CN2CCCCCC2)c2ccccc12)c1ccc(Br)cc1 (stereo not drawn),inactive
17,CN1CCN(C(=O)c2ccc(C(F)(F)F)cc2)CC1,inactive
18,COc1ccc(-c2oc3ccccc3c(=O)c2OC(C)=O)cc1,inactive
19,CC1CCN(CCCNC(=O)c2cc3c(Cl)nc4ccccc4c3s2)CC1,39.8 µM (active)
20,COc1ccccc1-c1ccc(/C=C2\C=CC(=O)O2)o1,inactive
21,O=C(Nc1ccc(F)cc1F)c1cc(Cl)sc1Cl,inactive
22,Cc1ccc(SSc2cc(C)ccc2N)c(N)c1,17.8 µM (active)
